Sampled rows, rich in hits. Any-hit rate of the full collection: about 21%.
DT40 TDP1 no CPT: qHTS for Inhibitors of human tyrosyl-DNA phosphodiesterase 1 (TDP1): qHTS in cells in absence of CPT. DT40 Tdp1-/- hTDP1 cells, no CPT, ATP luminescence, 48 h. Potency, µM (highest dose often 46.2 µM), for the others: top-dose activity change, negative = growth inhibition, usual class: inhibitors. actives 15% (n = 420,000). AID 686978, 2013; further: potency means the concentration at half of the fitted maximal effect; on the % scale 0 is the no-effect control and ±100 the full control effect; nearly all actives have a fitted effect of over 55% in size
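Cells were dispensed at 400 per well, compounds added by pin tool, plates incubated ≥48 hr at 37 °C, then CellTiter-Glo added for 30 min at room temperature before luminescence reading. Line: DT40 Tdp1-/- complemented with hTDP1; camptothecin omitted.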
ClpP mod: qHTS Assay for Activators of ClpP. purified B. subtilis ClpP, FRET peptide cleavage, 20 min. ATP-dependent Clp protease proteolytic subunit (Bacillus subtilis (strain 168)), P80244. actives 1.9% (n = 340,000). AID 651965, 2013. Potency, µM (doses to about 57.5 µM), for the others: at the top dose activity change, negative = active; active means well fitted falling curve with a large enough effect; inconclusive means small, poorly fitted or top-dose-only effect; inactive means no such curve, though single readings can be large or run the other way; further: potency means the concentration at half of the fitted maximal effect; the source files actives as falling curves though it sought activators and does not explain the sign; nearly all actives have a fitted effect of over 65% in size
Target sequence (P80244 whole entry, looked up): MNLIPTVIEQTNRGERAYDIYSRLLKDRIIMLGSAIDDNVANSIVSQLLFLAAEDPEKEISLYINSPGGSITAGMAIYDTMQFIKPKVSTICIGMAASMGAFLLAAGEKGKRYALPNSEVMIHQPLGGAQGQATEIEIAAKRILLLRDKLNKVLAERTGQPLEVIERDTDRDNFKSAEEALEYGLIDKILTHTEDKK
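FRET quenching reversal measured ClpP activation: 10 microg/mL B. subtilis ClpP at pH 8 with the FRET-FV decapeptide, read at 430 nm after 320 nm excitation. The 20-min minus 0-min signal was scaled between DMSO/no-enzyme wells and ADEP (5.8 microM final).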
IL1B secr inh: inhibitors of inflammasome signaling (IL-1 beta secretion); actives 4.7% (n = 360,000); activity change, % at 57.5 µM; THP-1 LPS/ATP IL-1B secretion, AlphaLISA, 16 h; active compounds read low; in the data active means activity change below about -50%; inconclusive means mostly about -30% to -49%; further: on the % scale 0 is the no-effect control and ±100 the full control effect
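THP-1 cells pretreated 1 hr with compounds (up to 57.5 uM final), then stimulated with LPS (250 ng/mL final) plus ATP (1.25 mM final); secreted IL-1B measured by AlphaLISA after 16 hr, decreased signal indicating inhibition.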
TDP1 cell CPT: DT40-hTDP1 cell growth loss with CPT; chicken DT40 Tdp1-/-;hTDP1 cells + 20 nM CPT, ATP luminescence, 48 h; Potency, µM (series often up to 46.2 µM), without a hit: at the top dose activity change, negative = growth inhibition, usual class: inhibitors; actives 12% (n = 420,000); further: potency means the concentration at half of the fitted maximal effect; on the % scale 0 is the no-effect control and ±100 the full control effect; nearly all actives have a fitted effect of over 55% in size
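Chicken DT40 Tdp1-/- cells stably complemented with human TDP1 were seeded at 400 cells/well in medium containing 20 nM camptothecin, exposed to pin-transferred compounds, and grown at 37 °C for at least 48 hr. Viability was read as ATP luminescence.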
DRD3 agonist: D3 dopamine receptor (human) agonism | P35462 | actives 0.58% (n = 410,000) | max activation, % | AID 652048 | D3R DiscoveRx beta-arrestin cells, luminescence, 90 min; in the data active means max activation above about 30%; further: 0% is about no effect
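Agonist-mode cell screen: cells plated at 1500/well and incubated overnight at 37 °C, then exposed to library compounds for 90 min at 37 °C. Detection reagent was added for 30–60 min at room temperature, and luminescence was read.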
DRD3 antagonist: antagonists of human D3 dopamine receptor | P35462 | D3R cells, DiscoveRx beta-arrestin luminescence, antagonist mode; active compounds read low | max response, negative = inhibition, % | actives 2.5% (n = 360,000); in the data active means max response below about -50%; inconclusive means no clear call, values can overlap the other calls; further: on the % scale 0 is the no-effect control and ±100 the full control effect
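Cells expressing the human receptor were seeded at 1500 cells/well, incubated overnight at 37 degrees C in 5% CO2, then exposed to library compounds with dopamine controls for 90 minutes at 37 degrees C before luminescent detection.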
Starred values were filed as active, the others as inactive; ? = inconclusive; . = not tested or not shown. Unless noted, the call rests on the fitted dose curve; in most records, active means well fitted inhibition curve with a large enough effect; inconclusive means small, poorly fitted or top-dose-only effect; inactive means flat fitted curve, though single readings scatter.

SMILES | DT40 TDP1 no CPT | ClpP mod | IL1B secr inh | TDP1 cell CPT | DRD3 agonist | DRD3 antagonist
CC(Cl)C(=O)Nc1c2c(nn1-c1ccccc1)CSC2 (configuration not stated) | 0% | 0% | 43 | 4% | 2 | 3
COc1ccc(OC)c(NC(=O)c2c(NCc3cccs3)sc3c2CCCC3)c1 | ? | -4% | . | ? | 6 | .
CN(Cc1nccs1)C(=O)c1cc(COc2cccc3cnccc23)on1 | 10µM* | 5% | -15 | 7.3µM* | 4 | 3
CC1CCCN(c2nc3c(c(=O)n(C)c(=O)n3C)n2CCSc2nc3ccccc3s2)C1 (configuration not stated) | 18µM* | 0% | -12 | 16µM* | -5 | -28
C=CCn1c(SCC(=O)NCC(c2ccccc2)N(C)C)nnc1C1CCCCC1 (configuration not stated) | -25% | 2% | -3 | 0% | -5 | -7
CC(=O)N1CN(C2CCS(=O)(=O)C2)Cc2c1sc1c2CCCC1 (configuration not stated) | -3% | -9% | -19 | -13% | 9 | -56*

Screening data deposited in PubChem BioAssay by National Center for Advancing Translational Sciences (NCATS).
